{"source": "paper PMC9911399", "about": "“Two distinct binding modes provide the RNA-binding protein RbFox with extraordinary sequence specificity”", "binders": {"B1": {"name": "ACAGCUC (DNA:RNA)", "RNA": "GGGAGACCGGAAUUCAGAUUGUCCACAGCUCUUAAAUCCCGUCGUAGCCACCA", "DNA 1": "CAATCTGAATTCCGGTCTCCC", "DNA 2": "TGGTGGCTACGACGGGATT"}, "B2": {"name": "CUAUCUG (DNA:RNA)", "RNA": "B1 RNA with A25C, C26U, G28U, C31G", "DNA 1": "CAATCTGAATTCCGGTCTCCC", "DNA 2": "TGGTGGCTACGACGGGATT"}, "B3": {"name": "UAAGCGA (DNA:RNA)", "RNA": "B1 RNA with A25U, C26A, U30G, C31A", "DNA 1": "CAATCTGAATTCCGGTCTCCC", "DNA 2": "TGGTGGCTACGACGGGATT"}, "B4": {"name": "GGUCAGA (DNA:RNA)", "RNA": "GGGAGACCGGAAUUCAGAUUGUCCGGUCAGAUUAAAUCCCGUCGUAGCCACCA", "DNA 1": "CAATCTGAATTCCGGTCTCCC", "DNA 2": "TGGTGGCTACGACGGGATT"}, "B5": {"name": "CAUUUGG (DNA:RNA)", "RNA": "B4 RNA with G25C, G26A, C28U, A29U, A31G", "DNA 1": "CAATCTGAATTCCGGTCTCCC", "DNA 2": "TGGTGGCTACGACGGGATT"}, "B6": {"name": "GACUAUC (DNA:RNA)", "RNA": "B1 RNA with A25G, C26A, A27C, G28U, C29A", "DNA 1": "CAATCTGAATTCCGGTCTCCC", "DNA 2": "TGGTGGCTACGACGGGATT"}, "B7": {"name": "AAAGUAC (DNA:RNA)", "RNA": "B1 RNA with C26A, C29U, U30A", "DNA 1": "CAATCTGAATTCCGGTCTCCC", "DNA 2": "TGGTGGCTACGACGGGATT"}, "B8": {"name": "AAAACUA (DNA:RNA)", "RNA": "B1 RNA with C26A, G28A, C31A", "DNA 1": "CAATCTGAATTCCGGTCTCCC", "DNA 2": "TGGTGGCTACGACGGGATT"}, "B9": {"name": "GAUCUCU (DNA:RNA)", "RNA": "B4 RNA with G26A, A29U, G30C, A31U", "DNA 1": "CAATCTGAATTCCGGTCTCCC", "DNA 2": "TGGTGGCTACGACGGGATT"}, "B10": {"name": "UUAAGUU (DNA:RNA)", "RNA": "B1 RNA with A25U, C26U, G28A, C29G, C31U", "DNA 1": "CAATCTGAATTCCGGTCTCCC", "DNA 2": "TGGTGGCTACGACGGGATT"}, "B11": {"name": "UGCGCGU (DNA:RNA)", "RNA": "B1 RNA with A25U, C26G, A27C, U30G, C31U", "DNA 1": "CAATCTGAATTCCGGTCTCCC", "DNA 2": "TGGTGGCTACGACGGGATT"}, "B12": {"name": "UGCGUGU (DNA:RNA)", "RNA": "B4 RNA with G25U, U27C, C28G, A29U, A31U", "DNA 1": "CAATCTGAATTCCGGTCTCCC", "DNA 2": "TGGTGGCTACGACGGGATT"}, "B13": {"name": "UGCGUUU (DNA:RNA)", "RNA": "B1 RNA with A25U, C26G, A27C, C29U, C31U", "DNA 1": "CAATCTGAATTCCGGTCTCCC", "DNA 2": "TGGTGGCTACGACGGGATT"}, "B14": {"name": "CGCGUGC (DNA:RNA)", "RNA": "B1 RNA with A25C, C26G, A27C, C29U, U30G", "DNA 1": "CAATCTGAATTCCGGTCTCCC", "DNA 2": "TGGTGGCTACGACGGGATT"}, "B15": {"name": "UGCGUCG (DNA:RNA)", "RNA": "B1 RNA with A25U, C26G, A27C, C29U, U30C, C31G", "DNA 1": "CAATCTGAATTCCGGTCTCCC", "DNA 2": "TGGTGGCTACGACGGGATT"}, "B16": {"name": "UGCGUCC (DNA:RNA)", "RNA": "B1 RNA with A25U, C26G, A27C, C29U, U30C", "DNA 1": "CAATCTGAATTCCGGTCTCCC", "DNA 2": "TGGTGGCTACGACGGGATT"}, "B17": {"name": "UCCUGCG (DNA:RNA)", "RNA": "B1 RNA with A25U, A27C, G28U, C29G, U30C, C31G", "DNA 1": "CAATCTGAATTCCGGTCTCCC", "DNA 2": "TGGTGGCTACGACGGGATT"}, "B18": {"name": "CUGCGUG (DNA:RNA)", "RNA": "B1 RNA with A25C, C26U, A27G, G28C, C29G, C31G", "DNA 1": "CAATCTGAATTCCGGTCTCCC", "DNA 2": "TGGTGGCTACGACGGGATT"}, "B19": {"name": "UGCUGCG (DNA:RNA)", "RNA": "B4 RNA with G25U, U27C, C28U, A29G, G30C, A31G", "DNA 1": "CAATCTGAATTCCGGTCTCCC", "DNA 2": "TGGTGGCTACGACGGGATT"}, "B20": {"name": "UGUGUCC (DNA:RNA)", "RNA": "B1 RNA with A25U, C26G, A27U, C29U, U30C", "DNA 1": "CAATCTGAATTCCGGTCTCCC", "DNA 2": "TGGTGGCTACGACGGGATT"}, "B21": {"name": "UUCGUGC (DNA:RNA)", "RNA": "B1 RNA with A25U, C26U, A27C, C29U, U30G", "DNA 1": "CAATCTGAATTCCGGTCTCCC", "DNA 2": "TGGTGGCTACGACGGGATT"}, "B22": {"name": "UGCGUGC (DNA:RNA)", "RNA": "B1 RNA with A25U, C26G, A27C, C29U, U30G", "DNA 1": "CAATCTGAATTCCGGTCTCCC", "DNA 2": "TGGTGGCTACGACGGGATT"}}, "note": "Where a chain is given by its changes, count along the chain named. The full ranking holds about 16,000 sequences; the median of “ka relative to ugcaugu” is about 0.0091, and the highest 2% start at about 0.032. What follows is part of a selection rich in the highest values, with near analogues and random picks from the rest."}
{"molecular_target": "T1, RBFOX1 RRM (Homo sapiens, UniProt Q9NWB1 109-208)", "T1 sequence": "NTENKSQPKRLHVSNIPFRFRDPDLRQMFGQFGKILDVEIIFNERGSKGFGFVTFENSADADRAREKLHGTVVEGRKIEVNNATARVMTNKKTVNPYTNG", "experiment": "EMSA; HiTS-Eq, 1 nM pool, 10 min; buffer printed only for the single-RNA assays: 10 mM Tris pH 7.5, 150 mM NaCl, 3.4 mM EDTA, 0.001% NP-40, 30 C", "conditions": "tags: His6 N-terminal (pET28a); label: 5' 32P", "outline": "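Purified RbFox RRM (wild type or mutant) was equilibrated for 10 min in 50 µL with 1 nM of a 5′-radiolabelled pool of RNA with 7 randomized nucleotides, its flanks annealed to DNA oligonucleotides, across increasing protein concentrations. Free RNA was separated by 8% native PAGE, excised, reverse-transcribed, PCR-barcoded and sequenced on an Illumina HiSeq 2500. Relative association constants came from read-count changes of each variant against the control reaction, normalised to the cognate motif.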"}
{"binder": "B1", "binding signal": "0.00303 KA relative to UGCAUGU"}
{"binder": "B2", "binding signal": "0.00983 KA relative to UGCAUGU"}
{"binder": "B3", "binding signal": "0.0108 KA relative to UGCAUGU"}
{"binder": "B4", "binding signal": "0.00171 KA relative to UGCAUGU"}
{"binder": "B5", "binding signal": "0.014 KA relative to UGCAUGU"}
{"binder": "B6", "binding signal": "0.00429 KA relative to UGCAUGU"}
{"binder": "B7", "binding signal": "0.00371 KA relative to UGCAUGU"}
{"binder": "B8", "binding signal": "0.00178 KA relative to UGCAUGU"}
{"binder": "B9", "binding signal": "0.0194 KA relative to UGCAUGU"}
{"binder": "B10", "binding signal": "0.0109 KA relative to UGCAUGU"}
{"binder": "B11", "binding signal": "0.0288 KA relative to UGCAUGU"}
{"binder": "B12", "binding signal": "0.0418 KA relative to UGCAUGU"}
{"binder": "B13", "binding signal": "0.0236 KA relative to UGCAUGU"}
{"binder": "B14", "binding signal": "0.0241 KA relative to UGCAUGU"}
{"binder": "B15", "binding signal": "0.0236 KA relative to UGCAUGU"}
{"binder": "B16", "binding signal": "0.0132 KA relative to UGCAUGU"}
{"binder": "B17", "binding signal": "0.0166 KA relative to UGCAUGU"}
{"binder": "B18", "binding signal": "0.035 KA relative to UGCAUGU"}
{"binder": "B19", "binding signal": "0.0333 KA relative to UGCAUGU"}
{"binder": "B20", "binding signal": "0.0226 KA relative to UGCAUGU"}
{"binder": "B21", "binding signal": "0.0243 KA relative to UGCAUGU"}
{"binder": "B22", "binding signal": "0.0465 KA relative to UGCAUGU"}
